Compounds without any hit were thinned out: in the full panel of roughly 83,000, 20% have a hit.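 Assay: single dose, 48 h. Readout: percent growth (0 = no net growth; negative = cell death). Active: <10.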 Activity calls are given as the source filed them.

Here are results for 40 molecules from PubChem BioAssay (NCI).

This assay relates to HL-60(TB) leukemia. The assay can be described thus: NCI-60 one-dose screen, 48 h (100 = growth as untreated, 0 = no growth, -100 = all killed). Conditions: 10 µM unless noted.
Regarding `Cc1cnc(-c2ccc(-c3ccc(NC(=O)Nc4c(F)cc(F)cc4F)cc3F)c3c2C(=O)NC3)[nH]1`, the growth is 58.1% (inactive). Next, `O=C(O)c1ccc(-n2cc(/C=N/Nc3ccc(Cl)cc3)c(-c3ccc(F)c(F)c3)n2)cc1`: 27.1% (inactive); `COCCCNC(=O)c1nnn2c1nc(N)c1cc(Cl)ccc12`: 93.7% (inactive).

For the molecule `Cc1cccc2nc3ccccc3c(Nc3ccc(NS(C)(=O)=O)cc3)c12`, the growth is 1.14% (active). Turning to `CN1C(=O)CNC(=O)[C@H](NC(=O)c2nc3ccccc3cc2O)CSSC[C@H]1C(=O)NCCc1nc2ccccc2cc1O`, the growth is -36.8% (active). Then `O=[N+]([O-])c1cccc(N=Cc2ccccc2)c1`, with 106% (inactive); and `COc1ccc(-c2nc(SCC(=O)Nc3ccc(C(C)=O)cc3)[nH]c(=O)c2C#N)cc1`, with 88.2% (inactive).

Consider `COc1cc2c(cc1OC)CC[N+](CCC[N+](C)(C)C)=C2`, for which the growth was 90.1% (inactive). For the molecule `CN(C)CCCOc1ccc(NC2=C(Cl)C(=O)C(Nc3ccc(OCCCN(C)C)cc3)=C(Cl)C2=O)cc1`, the growth is -39.9% (active). Then `C=CC(=O)Nc1cccc(-c2nc(SC)nc(Nc3cccc(OC)c3)c2C#N)c1`, with 42.2% (inactive); and `CCCCNC(=O)c1cc(NCc2cc(O)ccc2O)ccc1O`, with 3.56% (active). Then `CC12CCC(/C(=C/NNc3ccc([N+](=O)[O-])cc3[N+](=O)[O-])C1=O)C2(C)C` (stereo not given), with 110% (inactive); and `CCCCC1COc2cccc3c(SCC(=O)N(C)c4cccc5ccccc45)cc[n+]1c23` (stereo not given), with 89.8% (inactive); and `O=c1c2cc(F)ccc2sc2c(NCCCN3CCCC3)nc3ccccc3c12`, with 13.9% (inactive). Then `NC(=Nc1nc(-c2ccccn2)cc2ccccc12)c1ccccn1`, with -30.6% (active); and `C=CCN1CCCC1=O`, with 47.1% (inactive); and `COc1cc(CCc2cc(NC(=O)c3ccc(N4C[C@@H](C)N[C@@H](C)C4)cc3)n[nH]2)cc(OC)c1`, with 12.5% (inactive). Regarding `CCOC(=O)CC(=O)OC`, the growth is 97% (inactive).

On to `CNC(=O)NCC1OC(n2cnc3c(NC(=O)Nc4ccccc4)ncnc32)C(O[Si](C)(C)C(C)(C)C)C1CC(=O)N(C)OC` (stereo not given), for which the growth is -33.1% (active). As for `Cc1nn(-c2ccccc2)c(N2CCCCC2)c1/C=N/NC(=O)Cn1c(=O)sc2ccccc21`, the growth was 69.9% (inactive). Then `CCCCN(CCCC)CCC(=O)c1ccc(OC)c2ccccc12`, with 81.1% (inactive); and `C#C[C@]1(O)CC[C@H]2[C@@H]3CC=C4c5nc(Nc6ncccn6)sc5CC[C@]4(C)[C@H]3CC[C@@]21C`, with 60.4% (inactive). Next, `COc1ccc(C(=O)COc2cccc(/C=C3\CSc4ccc(C)cc4C3=O)c2)cc1`: 45.6% (inactive); `COc1ccc(S(=O)(=O)NCCCNc2cc(-c3c(-c4cccc(OC)c4)nc4sccn34)ccn2)cc1`: 32.7% (inactive); `COc1ccc2c(c1)oc1c(C)c3c(c(C)c12)C(=O)N(N)C3=O`: 38.3% (inactive).

For the molecule `S=C1SCN(Cc2ccccc2)CN1Cc1ccccc1`, the growth was 16.5% (inactive). Then `CCCc1cc(=O)n2c(C(=O)Nc3ccccc3OC)c(C(=O)Nc3ccc(F)cc3)sc2n1`, with 47.1% [30 µM] (inactive); and `Fc1ccc2nc(-c3nc(-c4ccccc4)n4ccccc34)[nH]c2c1`, with 67.6% (inactive).

As for `CCOC(=O)n1cc(C2=C(c3ccc(OC)c(OC)c3)COC2=O)c2ccccc21`, the growth was -28.7% (active).

For `CCOC(=O)C1CCc2c(ccc3ccccc23)N1CCC#N` (stereo not given), the growth is 110% (inactive).

As for `COc1cc(/C=C/C(=O)c2ccc(F)cc2)ccc1OCCCCOc1cc2c(cc1OC)C(=O)N1CCCC1C=N2` (stereo not given), the growth is -32.6% (active). Then `N/C(=N\c1nc2ccccc2s1)NC(=O)Nc1cccc(Cl)c1`, with 3.43% (active); and `COc1cc(C2c3cc4c(cc3C(OC(=O)C[n+]3ccccc3)C3COC(=O)C23)OCO4)cc(OC)c1OC` (stereo not given), with -32.5% (active); and `CCOC(=O)c1cc(C)n(-c2ccc(C(=O)O)cc2)c1C`, with 86.2% (inactive). Then `NC(=S)N1N=C(c2ccc(Cl)cc2)CC1c1cc2ccccc2[nH]c1=O` (stereo not given), with 75.1% (inactive).

Turning to `COc1cccc(-c2nc3sccn3c2-c2ccnc(NCCNS(=O)(=O)c3ccc(F)cc3)c2)c1`, the growth is -6.21% (active).

For the molecule `CC1CCCC(CC(N)=O)CC1` (stereo not given), the growth was 90.5% (inactive). Next, `CNC(=O)c1cncc(Cn2nc(C)c(NC(=O)c3ccc(COc4ccc(C(F)(F)F)cc4C)cc3)c2C)c1`: 63.6% (inactive); `O=C(O)c1cc([N+](=O)[O-])ccc1Oc1ccccc1`: 88.6% (inactive).

Turning to `O=C(/C=C\c1ccc(O)c(O)c1)c1ccccc1O`, the growth is 11.6% (inactive).
